Data published in PubChem BioAssay (EPA / NIEHS).
“And” between values parts separate entries of the source, which are not always exact repeats. Identical values can stand only once. Some structures have more than one record in an assay (separate samples or runs), and their calls can disagree. The source made the active and inactive calls. How the source made its calls: active means hit-call score of the fitted dose curve at least 0.9, where 1 is the maximum; inactive means score below 0.9.

Test: CCTE_Shafer_MEA_dev_per_network_spike_spike_number_mean: CCTE's Neural Network Formation Assay for Mean Number of Spikes in a Network Spike, Shafer Lab (AID 2284053)
Method: CCTE_Shafer_MEA_dev assay is conducted using Axion Biosystems 48 well microelectrode array (MEA) plates and Maestro recording system. Each well of the MEA plate contains a grid of 16 microelectrodes embedded in the culture surface. Electrically active cells, such as neurons, can be cultured over the electrodes, and electrical activity in these cells can be recorded extracellularly. The spontaneous firing of neurons is captured from each electrode on a microsecond timescale providing both temporally and spatially precise data. […] The CCTE_Shafer_MEA_dev assay uses primary cultures of rat cortical neurons. Recordings are made on days post-plating 5, 7, 9 and 12. As these cultures mature over time, neural networks develop functional activity and form cohesive networks in which electrical activity can be highly coordinated. CCTE_Shafer_MEA_dev_per_network_spike_spike_number_mean is 1 of 19 assay components of the CCTE_Shafer_MEA_dev assay. It measures the average number of spikes (action potential firings) in a network spike (temporally-clustered group of spikes across multiple electrodes) as the number of spikes that occur within a 0.05 s time window at the peak of a network spike divided by the total number of network spikes during a recording in a microelectrode array (MEA) using Axion Biosystems Maestro 768 channel amplifier with the AxIS adaptive spike detector. To collapse across multiple recordings made on days post-plating 5, 7, 9 and 12, the trapezoidal area-under-the-curve of the component is calculated.Data from the assay component CCTE_Shafer_MEA_dev_per_network_spike_spike_number_mean was analyzed into 1 assay endpoint. This assay endpoint, CCTE_Shafer_MEA_dev_per_network_spike_spike_number_mean, was analyzed in the negative analysis fitting direction relative to DMSO as the negative control and baseline of activity. Using a type of functional reporter, gain or loss-of-signal activity can be used to understand electrical activity.
On the day prior to culture, each well was coated thoroughly with 150 uL of 0.05% polyethyleneimine (PEI, Sigma Cat P3143) in 50 mM HEPES (Sigma Cat H7523) at a pH of 8. The plate was incubated at 37C for one hour. PEI was rinsed out with 500 uL of sterile water three times. Plates were stored at 4C until the day of culture. This culture was plated at a seeding density of 1.5 x 10^5 cells/well on a 48-well MEA plate, prepared as described above. Cells were administered via a 25 uL media/laminin ([…]; Sigma Cat L2020-1MG) drop directly onto the microelectrode array, as adding the cells with the laminin results in better attachment than pre-coating with laminin. After 2 hours, an additional 475 uL of cortical media was added and the cells returned to the incubator. Exposure starts at day 0 of plating and is continued over twelve days of network development until the experiment is terminated. Cells are fed with fresh medium on DIV 5 and 9, following the recordings on those days. The entire volume of media in the well is exchanged and any vehicle or compound treatment is renewed. Complete details are found in OP-NHEERL/ISTD/SBB/TJS/2015-03-r0 (available on request, email shafer.tim@epa.gov). Measurement of the electrical activity is non-invasive, and recordings can be made from the same plate over multiple different days of the culture. In cortical neurons, this allows for the measurement of extracellular action potentials over the period during which networks form in the MEA plate.

Compound | outcome | AC50
CC(Oc1cccc(Cl)c1)C(=O)O (stereo not given) | inactive | 
COP(=O)(NC(C)=O)SC (stereo not given) | inactive | 
CN1COCN(Cc2cnc(Cl)s2)C1=N[N+](=O)[O-] | inactive | 
CCOP(=O)(OCC)Oc1cc(C)nc(C(C)C)n1 | inactive | 
COP(=O)(OC)OC(Br)C(Cl)(Cl)Br (stereo not given) |  | 8.92 µM (active) and 10.3 µM (active)
CCOP(=O)(NC(C)C)Oc1ccc(SC)c(C)c1 (stereo not given) | inactive | 61.4 µM (active)
CCCSP(=O)(OCC)SCCC |  | 15.8 µM (active) and 27.3 µM (active)
CSC1=N[C@@](C)(c2ccccc2)C(=O)N1Nc1ccccc1 | inactive | 
CCOP(=S)(OCC)OC(Cl)C(Cl)(Cl)Cl (stereo not given) |  | 50 µM (active) and 17.4 µM (active)
COP(=O)(OC)C(O)C(Cl)(Cl)Cl (stereo not given) |  | 50 µM (active) and 15 µM (active)
S=C1NCCN1 | inactive | 
CN(C)[C@@H]1C(=O)C(C(N)=O)=C(O)[C@@]2(O)C(=O)C3=C(O)c4c(O)cccc4[C@@](C)(O)[C@H]3[C@H](O)[C@@H]12 |  | 50 µM (active)
C[Si](Cn1cncn1)(c1ccc(F)cc1)c1ccc(F)cc1 | inactive | 
C#CCC1=C(C)C(OC(=O)C2C(C=C(C)C)C2(C)C)CC1=O (stereo not given) | inactive | 
CCOP(=S)(OCC)Oc1ccc2c(C)c(Cl)c(=O)oc2c1 |  | 24.4 µM (active)
O=[N+]([O-])c1cc(C(F)(F)F)c(Cl)c([N+](=O)[O-])c1Nc1ncc(C(F)(F)F)cc1Cl |  | 0.771 µM (active)
C[N+]1(C)CCCCC1 | inactive | 

Compound | outcome | AC50
CCOP(=S)(Oc1cnc(C(C)(C)C)nc1)OC(C)C (stereo not given) |  | 67.3 µM (active) and 9.31 µM (active)
CC(C)[C@H](C(=O)O[C@H](C#N)c1cccc(Oc2ccccc2)c1)c1ccc(Cl)cc1 |  | 3.72 µM (active)
CCOC(=O)CC(SP(=O)(OC)OC)C(=O)OCC (stereo not given) | inactive | 
CC(C)N(C(=O)SCC(Cl)=C(Cl)Cl)C(C)C |  | 15 µM (active)
C=C(C)[C@H]1Cc2c(ccc3c2O[C@@H]2COc4cc(OC)c(OC)cc4[C@@H]2C3=O)O1 |  | 0.0145 µM (active)
CC(=NC#N)N(C)Cc1ccc(Cl)nc1 | inactive | 
CON=C(C(=O)OC)c1ccccc1CON=C(C)c1cccc(C(F)(F)F)c1 |  | 697 nM (active) and 542 nM (active)
CCOP(=S)(OCC)Oc1cc(C)nc(C(C)C)n1 | inactive | 16.1 µM (active)
CCCSP(=O)(OCC)Oc1ccc(Br)cc1Cl (stereo not given) | inactive | 
CC1=NNC(=O)N(/N=C/c2cccnc2)C1 | inactive | 
CCCCSP(=O)(SCCCC)SCCCC |  | 50 µM (active) and 17 µM (active)
CCOP(=O)(SC(C)CC)N1CCSC1=O (stereo not given) | inactive | 
CCOP(=S)(OCC)Oc1ccc([N+](=O)[O-])cc1 | inactive | 
CCOP(=S)(OCC)SCCSCC | inactive | 
CC(C)=CC1C(C(=O)OCN2C(=O)C3=C(CCCC3)C2=O)C1(C)C (stereo not given) | inactive | 
CC[C@H](C)[C@H]1O[C@]2(C=C[C@@H]1C)C[C@@H]1C[C@@H](C/C=C(\C)[C@@H](O[C@H]3C[C@H](OC)[C@@H](O[C@H]4C[C@H](OC)[C@@H](NC)[C@H](C)O4)[C@H](C)O3)[C@@H](C)/C=C/C=C3\CO[C@@H]4[C@H](O)C(C)=C[C@@H](C(=O)O1)[C@]34O)O2 |  | 55.1 nM (active) and 5.93 nM (active)
